The values below come from PubChem BioAssay (EPA / NIEHS).

The assay concerns TTR (gene 7276). Nature of the assay: CCTE_GLTED_hTTR_0.125uM: CCTE's human Transthyretin (hTTR) Inhibition Assay, with 0.125uM TTR, Great Lakes Toxicology and Ecology Division (GLTED) Lab (AID 2284431).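 Note: hits lower the fluorescence signal relative to DMSO baseline.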 In short, it runs like this: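 TTR at 0.125uM incubated 2 h with test chemical; displacement of bound ANSA read by fluorescence (ex 380, em 475). Activity is signal loss versus DMSO baseline.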

Molecules are shown by their SMILES. The source made the active and inactive calls. Rule for the calls: active = hit-call score of the fitted dose curve at least 0.9, where 1 is the maximum; inactive = score below 0.9.

What is called AC50 is the midpoint of the concentration-response curve, whichever way the signal moves. Take `Oc1ccc(-c2ccccc2)c(Cl)c1`: the AC50 is 35.3 nM (active). The result for `CCCCCC[C@@H](O)C/C=C\CCCCCCCC(=O)OCC(O)CO` (stereo partly drawn) reads 13500 nM (active). The result for `O=C(OCc1ccccc1)c1ccc(O)cc1` reads 322 nM (active).
